Measured values reported in PubChem BioAssay (NCI).
This is part of a sample that, as a whole, favours compounds with a hit. Of some 83,000 tested, about 20% had one in any assay.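 Cell lines were cultured in 96-well plates, exposed to a single compound concentration, and assessed for percent growth 48 hours later.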 The source made the active and inactive calls. The calls were made as follows: active = growth percent below 10; inactive = the rest.

Columns and labels:
Experiment in all cases: NCI-60 one-dose screen, 48 h (100 = growth as untreated, 0 = no growth, -100 = all killed)
Settings in all cases: 10 µM unless noted
NCI-H23 lung = system: NCI-H23 lung
NCI-H226 lung = system: NCI-H226 lung
NCI-H322M lung = system: NCI-H322M lung
HOP-62 NSCLC = system: HOP-62 NSCLC
NCI-H460 lung = system: NCI-H460 lung
HOP-92 NSCLC = system: HOP-92 NSCLC
NCI-H522 lung = system: NCI-H522 lung
786-0 renal = system: 786-0 renal
COLO 205 colon = system: COLO 205 colon
DU-145 prostate = system: DU-145 prostate
K-562 leukemia = system: K-562 leukemia
MALME-3M melanoma = system: MALME-3M melanoma
MDA-MB-231 breast = system: MDA-MB-231 breast
RXF 393 renal = system: RXF 393 renal
SF-268 CNS = system: SF-268 CNS
SF-295 CNS = system: SF-295 CNS
SF-539 CNS = system: SF-539 CNS
UACC-257 melanoma = system: UACC-257 melanoma
M14 melanoma = system: M14 melanoma
A549/ATCC NSCLC = system: A549/ATCC NSCLC

Measured: growth

Fc1ccc(-n2cc(COc3ncnc4sc5c(c34)CCCC5)nn2)cc1Cl
inactive: NCI-H23 lung 96.8% | NCI-H226 lung 94.4% | NCI-H322M lung 100% | HOP-62 NSCLC 96.3% | NCI-H460 lung 102% | HOP-92 NSCLC 109% | NCI-H522 lung 84% | 786-0 renal 98.1% | COLO 205 colon 109% | DU-145 prostate 105% | K-562 leukemia 95.5% | MALME-3M melanoma 92.1% | MDA-MB-231 breast 95.8% | RXF 393 renal 103% | SF-268 CNS 95.8% | SF-295 CNS 105% | SF-539 CNS 98.8% | UACC-257 melanoma 102% | M14 melanoma 94.2%

CCOC(=O)N1CCc2c(sc3nc4nc[nH]n4c(=O)c23)C1
inactive: NCI-H23 lung 95% | NCI-H226 lung 82.4% | NCI-H322M lung 109% | HOP-62 NSCLC 86.6% | NCI-H460 lung 109% | HOP-92 NSCLC 93.8% | A549/ATCC NSCLC 100% | 786-0 renal 99.6% | COLO 205 colon 102% | DU-145 prostate 107% | K-562 leukemia 105% | MALME-3M melanoma 102% | MDA-MB-231 breast 99.9% | RXF 393 renal 104% | SF-268 CNS 99.7% | SF-295 CNS 103% | SF-539 CNS 94.6% | UACC-257 melanoma 109%

COc1ccc(C(=O)c2cc3c(N)c(C(=O)Nc4ccc(Cl)cc4)sc3nc2C)cc1
inactive: NCI-H23 lung 89.7% | NCI-H226 lung 57.1% | NCI-H322M lung 87.1% | HOP-62 NSCLC 37.5% | NCI-H460 lung 68.4% | HOP-92 NSCLC 78.2% | NCI-H522 lung 43.8% | 786-0 renal 81.6% | COLO 205 colon 85.8% | DU-145 prostate 90.1% | K-562 leukemia 31.1% | MALME-3M melanoma 58.7% | MDA-MB-231 breast 81.2% | SF-268 CNS 56.4% | SF-295 CNS 89.3% | SF-539 CNS 71.9% | UACC-257 melanoma 77.3% | M14 melanoma 61.5%

Cc1ccc(Nc2cc(=S)nc(N)[nH]2)cc1C
inactive: NCI-H23 lung 90.8% | NCI-H226 lung 97.1% | NCI-H322M lung 98.1% | HOP-62 NSCLC 89.3% | NCI-H460 lung 103% | HOP-92 NSCLC 75.7% | NCI-H522 lung 91.1% | 786-0 renal 98.9% | COLO 205 colon 112% | DU-145 prostate 102% | K-562 leukemia 92.9% | MALME-3M melanoma 100% | MDA-MB-231 breast 80.6% | RXF 393 renal 107% | SF-268 CNS 100% | SF-295 CNS 98.6% | SF-539 CNS 96.4% | UACC-257 melanoma 103% | M14 melanoma 93.7%

CSc1nc(O)c(-c2ccccc2)c(=O)[nH]1
inactive: NCI-H23 lung 103% | NCI-H226 lung 99.1% | NCI-H322M lung 101% | HOP-62 NSCLC 105% | NCI-H460 lung 104% | HOP-92 NSCLC 101% | NCI-H522 lung 94.2% | 786-0 renal 101% | COLO 205 colon 103% | DU-145 prostate 107% | K-562 leukemia 98% | MALME-3M melanoma 101% | MDA-MB-231 breast 98.5% | RXF 393 renal 116% | SF-268 CNS 103% | SF-295 CNS 101% | SF-539 CNS 100% | UACC-257 melanoma 101% | M14 melanoma 101%

Fc1ccc(C2CC(c3cccc(Nc4ccncc4)c3)=NN2c2cc(Cl)cc(Cl)c2)cc1 (centres undefined)
inactive: NCI-H23 lung 80.2% | NCI-H226 lung 90.5% | NCI-H322M lung 73% | HOP-62 NSCLC 44.4% | HOP-92 NSCLC 58.3% | NCI-H522 lung 73% | 786-0 renal 102% | DU-145 prostate 30.2% | MALME-3M melanoma 15.3% | MDA-MB-231 breast 61.4% | SF-268 CNS 72.4% | SF-295 CNS 63.3% | SF-539 CNS 83% | UACC-257 melanoma 85.9% | M14 melanoma 104%
active: NCI-H460 lung -75.5% | COLO 205 colon -54.5% | K-562 leukemia 0.115%

CN1CCN(CC#CCNC(=O)[C@]23CCC(C)(C)C[C@H]2C2=CC[C@@H]4[C@@]5(C)Cc6c([nH]c7ccccc67)C(C)(C)[C@@H]5CC[C@@]4(C)[C@]2(C)CC3)CC1
active: NCI-H460 lung -25.3% | K-562 leukemia 1.31%
inactive: NCI-H23 lung 95.8% | NCI-H226 lung 93.9% | NCI-H322M lung 88.7% | HOP-62 NSCLC 91.9% | HOP-92 NSCLC 52.7% | NCI-H522 lung 67% | 786-0 renal 64.5% | COLO 205 colon 51.2% | DU-145 prostate 61.9% | MALME-3M melanoma 26.6% | MDA-MB-231 breast 74.1% | RXF 393 renal 66.5% | SF-268 CNS 70% | SF-295 CNS 108% | SF-539 CNS 82.6% | UACC-257 melanoma 82.2% | M14 melanoma 51.5%

COc1ccc(C2CC(n3nnnc3-c3ccccc3)=NN2)cc1 (centres undefined)
inactive: NCI-H23 lung 82% | NCI-H226 lung 75.1% | NCI-H322M lung 69.9% | HOP-62 NSCLC 78.4% | NCI-H460 lung 71.2% | HOP-92 NSCLC 80.1% | NCI-H522 lung 47.1% | A549/ATCC NSCLC 60.2% | COLO 205 colon 91.8% | DU-145 prostate 70.5% | K-562 leukemia 15.6% | MALME-3M melanoma 73.9% | MDA-MB-231 breast 40.2% | RXF 393 renal 102% | SF-268 CNS 75.4% | SF-295 CNS 27.2% | SF-539 CNS 37.9% | UACC-257 melanoma 101% | M14 melanoma 35.4%
